Assay [1] deals with Human papillomavirus type 1a protein E7 (residues 44-93). Description: small molecules binding HPV E7 44-93 – biochemical, small-molecule microarray, residues 44-93, 635 nm fluorescence, primary screen (AID 1108).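 Further: E7 fragment applied at 1 µg/mL in TBST for 1 h at 4 C; score combines spot fluorescence with its signal to noise ratio.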 To be noted: fluorescence 635 nm, higher = more signal.
Assay [2] in a line: hepatitis C replication reporter changes, two-sided – Huh7 cells, luciferase reporter, HCV replication inhibitor project, primary screen (AID 1109).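 Further: huh7 hepatoma cells harbouring a luciferase neomycin HCV replicon reporter; luciferase luminescence as measure of HCV replicon replication; test concentration not given here.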 To be noted: Huh7 HCV replicon luciferase reporter, 48 h; higher = more signal. On the technique in general: Reporter assays use an easily measured gene product as a stand-in for the process of interest.
For assay [3], the target named is Left-right determination factor 2 (Homo sapiens) (UniProt O00292). Description: small molecules binding LEFTY2 protein – biochemical, small-molecule microarray, 635 nm fluorescence scan, primary screen (AID 1110). The settings on record: higher = more signal.
The target in assay [4] is Calmodulin-1 (Homo sapiens) (UniProt P0DP23). The assay is described as follows: small molecules binding calmodulin-1 with EGTA – biochemical, small-molecule microarray, Cy5-labelled CALM1, profiling panel (AID 1111).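 Further: labelled calmodulin applied in Tris saline Tween buffer holding calcium plus EGTA and DTT.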 To be noted: Cy5-CALM1 binding fluorescence, higher = more signal.
The target is the same in assay [5]. The assay is described as follows: small molecules binding Ca-loaded calmodulin-1 – biochemical, small-molecule microarray, Cy5-labelled CALM1, plus calcium, artefact control for SMM control-protein annotation, profiling panel (AID 1112).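 Further: score merges spot fluorescence with signal to noise from triplicate slides.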 The settings on record: Cy5-CALM1 binding fluorescence, higher = more signal.
Assay [6] in a line: probe aWnt5a binding to arrayed compounds – biochemical, biotinylated probe, 635/667 nm fluorescence, primary screen (AID 1113).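 Further: score merges 667 nm fluorescence intensity with signal-to-noise per printed feature.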 The settings on record: small-molecule microarray, higher = more signal.
Assay [7] is described as follows: probe aShh binding to arrayed compounds – biochemical, biotinylated probe, 635/667 nm fluorescence, primary screen (AID 1114).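 Further: probe is biotin-labelled aShh protein from a stem cell growth factor screen; measures binding of labelled protein to compounds printed on the slide; score merges feature fluorescence at 667 nm with signal-to-noise.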 The settings on record: small-molecule microarray, higher = more signal.
A short description of assay [8]: probe aNog binding to arrayed compounds – biochemical, biotinylated probe, 635/667 nm fluorescence, primary screen (AID 1115).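 Further: probe is biotinylated aNog protein used at 0.15 µg/mL for 1 h at 4 C; z-score combines 667 nm fluorescence of each spot with its signal to noise.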 To be noted: small-molecule microarray, higher = more signal.
In assay [9] the target is Torsin-1A-interacting protein 1 (Homo sapiens) (UniProt Q5JTV8). The assay is described as follows: compound microarray binding of lysate hLAP1 – cell lysate, small-molecule microarray, COS7 lysate, 635/667 nm fluorescence, primary screen (AID 1116). The settings on record: 635 nm fluorescence, higher = more signal.
The target of assay [10] is Alpha-bungarotoxin (Bungarus multicinctus) (UniProt P60615). Description: compounds binding labelled alpha-BTX control protein – biochemical, small-molecule microarray, Alexa647 label, 635/667 nm fluorescence, artefact control for SMM control protein annotation, profiling panel (AID 1117). The settings on record: alpha-BTX-A647 binding fluorescence, higher = more signal.

Data on 13 molecules can be found in PubChem BioAssay.

Chain of Torsin-1A-interacting protein 1 (Homo sapiens) (Q5JTV8 whole entry, looked up): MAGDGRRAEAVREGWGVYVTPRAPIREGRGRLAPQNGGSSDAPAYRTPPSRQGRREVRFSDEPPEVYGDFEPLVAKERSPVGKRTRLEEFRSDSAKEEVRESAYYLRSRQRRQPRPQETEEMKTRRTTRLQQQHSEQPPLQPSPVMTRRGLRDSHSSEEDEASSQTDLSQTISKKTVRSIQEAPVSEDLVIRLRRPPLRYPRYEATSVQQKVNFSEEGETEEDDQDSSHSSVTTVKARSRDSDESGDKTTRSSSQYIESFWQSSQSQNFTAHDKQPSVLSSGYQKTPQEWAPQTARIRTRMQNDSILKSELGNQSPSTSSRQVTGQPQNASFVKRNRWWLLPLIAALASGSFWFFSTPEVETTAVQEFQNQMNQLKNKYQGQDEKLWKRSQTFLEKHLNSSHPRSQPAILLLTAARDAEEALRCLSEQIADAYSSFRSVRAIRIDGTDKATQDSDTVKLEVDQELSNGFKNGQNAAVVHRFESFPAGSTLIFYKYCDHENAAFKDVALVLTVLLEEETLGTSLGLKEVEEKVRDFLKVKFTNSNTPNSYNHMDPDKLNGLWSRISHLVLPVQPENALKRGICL
Chain of Left-right determination factor 2 (Homo sapiens) (O00292 whole entry, looked up): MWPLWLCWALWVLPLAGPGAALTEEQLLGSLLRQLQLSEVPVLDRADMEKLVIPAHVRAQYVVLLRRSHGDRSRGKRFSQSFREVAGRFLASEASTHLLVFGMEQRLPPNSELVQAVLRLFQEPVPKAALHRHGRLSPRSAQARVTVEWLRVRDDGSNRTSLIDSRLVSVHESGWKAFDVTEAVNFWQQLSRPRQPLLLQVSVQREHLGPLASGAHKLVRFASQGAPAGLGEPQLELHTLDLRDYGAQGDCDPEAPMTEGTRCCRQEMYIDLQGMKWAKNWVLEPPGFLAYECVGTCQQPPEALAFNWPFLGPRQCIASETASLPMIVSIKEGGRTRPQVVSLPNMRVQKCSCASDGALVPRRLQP
Chain of Alpha-bungarotoxin (Bungarus multicinctus) (P60615 whole entry, looked up): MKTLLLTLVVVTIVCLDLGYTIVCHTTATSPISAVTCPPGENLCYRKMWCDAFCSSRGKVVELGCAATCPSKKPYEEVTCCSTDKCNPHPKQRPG

Take `CN(C)C(=O)[C@]1(CCC(=O)OC(C)(C)C)N=C(c2ccc(OCCCO)cc2)O[C@@H]1c1ccccc1CN=[N+]=[N-]`: the composite z-score in assay [1] is 1.44; in [3], -0.502; in assay [4], 2.31; in assay [5], 0.392; in [6], 0.26; in [7], 0.4. Also, the composite z-score was 1.13 in assay [8], 2.9 in assay [9] and 1.81 in [10]. The z-score in assay [2] is -2.19.

On to `COCCOC(=O)N1C(=O)[C@@]2(c3cc(C#CCNC(N)=O)ccc31)[C@H](C(N)=O)[C@H]1C(=O)O[C@H](c3ccccc3)[C@H](c3ccccc3)N1[C@@H]2c1ccccc1OCCO`, for which the composite z-score in [1] is 0.989; in [3], 0.467; in assay [4], 0.318; in [5] it was -0.304; in assay [6], -0.129; in assay [7] it was -0.0977. The composite z-score in [8] was -0.288; in assay [9], 1.26; in assay [10], 1.06. Besides, the z-score in assay [2] is -0.814.

For `COCC(=C=CC[C@H](O)c1ccc(CO)o1)CCO`, the composite z-score was 0.76 in assay [1]; 0.173 in assay [3]; -0.0876 in [4]; -0.249 in assay [5]; 0.0108 in assay [6]; -0.0119 in [7]. The composite z-score in assay [8] is 0.502; in [9], -0.0673; in [10], 0.818. In assay [2], this molecule displayed a z-score of -0.793.

For the molecule `C[N+](C)(C)CCCC[C@@H]1NC(=O)[C@@H]2C[C@H](C(=O)NCCCCCCN)[C@H](c3cccc(OCCO)c3)N2C1=O`, the composite z-score worked out at 0.896 in [1]; 0.676 in [3]; 2.6 in [4]; 1.48 in assay [5]; 0.095 in [6]; 1.45 in assay [7]. Further, the composite z-score in [8] was 0.662; in assay [9] it was 2.55; in assay [10], 1.9. The z-score in assay [2] was -0.0759.

`CCCCCCCCCCC(O)C1C=CC2C(=O)N(c3ccccc3)C(=O)C2N1Nc1ccc(C#N)cc1` (stereo not given): the composite z-score was 1.38 in assay [1]; -0.157 in [3]; 2.48 in [4]; 1.19 in assay [5]; 0.203 in [6]; -0.164 in assay [7]. In addition, the composite z-score in [8] is -0.889; in [9] it was 1.47; in assay [10] it was 1.19. In addition, the z-score in assay [2] was -1.57.

As for `CCCCC(=C=CC[C@H](O)c1ccc(OCCO)cc1)CCO`, the composite z-score was 0.656 in [1]; -0.917 in [3]; -0.333 in assay [4]; -0.404 in assay [5]; -0.124 in assay [6]; -0.154 in assay [7]. The composite z-score was -0.0007 in assay [8], 0.92 in [9] and -0.322 in assay [10]. The molecule also came in with a z-score in assay [2] of -1.1.

Regarding `CCOC(=O)C[C@H]1[C@H](OC(=O)c2ccc(C(=O)c3ccccc3)cc2)[C@@H](NC(=O)c2ccc3ccccc3n2)c2cc(OCCCO)ccc2N1C(=O)Cc1ccc(OC)cc1`, the composite z-score in assay [1] is 0.947; in assay [3], 0.471; in [4], 1.08; in [5], 0.0823; in [6], -0.202; in assay [7], 0.0115. Also, the composite z-score in [8] was -0.259; in assay [9], -0.0179; in assay [10], -0.0434. The molecule further displayed a z-score in assay [2] of 0.361.

As for `COc1ccc(C(=O)Nc2ccc(CN3C(=O)[C@]4(O[C@H](CC(=O)N5Cc6ccccc6C[C@H]5CO)[C@@H]([Si](C)(C)c5ccc(OC)cc5)[C@@H]4C)c4ccccc43)cc2)cc1`, the composite z-score is 1.33 in assay [1]; 0.575 in assay [3]; 0.301 in [4]; -0.376 in assay [5]; -0.128 in assay [6]; -0.232 in [7]. Besides, the composite z-score in assay [8] was -0.31; in [9], 0.795; in assay [10] it was 1.31. In [2], the z-score is -3.58.

For the molecule `COC(=O)[C@]1(CCS(=O)(=O)c2ccccc2)N=C(c2ccc(OCCCO)cc2)O[C@@H]1c1ccccc1N=[N+]=[N-]`, the composite z-score is -0.0608 in assay [1]; 0.744 in assay [3]; 1.73 in assay [4]; 0.785 in assay [5]; 0.0655 in assay [6]; 0.232 in assay [7]. The composite z-score was determined as 0.897 in assay [8], 0.815 in assay [9] and 2.06 in assay [10]. In assay [2], this molecule came in with a z-score of -2.55.

`CCCCCN1CC=CC23O[C@@H]4/C=C\CCCOC(=O)C4[C@H]2C(=O)N(C(C)CO)[C@@H]3C1=O` (stereo not given in full): the composite z-score was -0.141 in [1]; -1.67 in assay [3]; -0.452 in assay [4]; -0.254 in assay [5]; -0.203 in [6]; -0.181 in assay [7]. The composite z-score in assay [8] is -0.0057; in assay [9], -0.111; in [10], 2.97. Moreover, the z-score in assay [2] is -0.646.

For `CN1C2C=C(CCCO)C(C3C(=O)N(C(N)=O)C(=O)C32)C1C1CC1` (stereo not given), the composite z-score in assay [1] is -0.071; in [3], -0.645; in assay [4], -0.495; in assay [5] it was -0.458; in assay [6], -0.0462; in [7], 0.0062. Moreover, the composite z-score is -0.102 in [8], 0.474 in [9] and 0.0218 in assay [10]. The molecule also returned a z-score in [2] of -0.225.

For the molecule `CC(C)C(CO)N1C(=O)[C@@H]2C3C(=O)OCCC/C=C\[C@H]3OC23C=CCN(c2ccc4ccccc4c2)C(=O)[C@@H]13` (stereo not given in full), the composite z-score is -0.812 in assay [1]; -1.43 in assay [3]; -0.14 in assay [4]; -0.132 in [5]; -0.0405 in assay [6]; -0.0822 in assay [7]. Moreover, the composite z-score was 0.117 in assay [8], -0.427 in [9] and -0.287 in assay [10]. The molecule further returned a z-score in assay [2] of -1.23.

As for `COCCOC(=O)N1C(=O)[C@@]2(c3cc(C#CC4(O)CCCCCC4)ccc31)[C@H](C(=O)N1CCc3cc(OC)c(OC)cc3C1)[C@H]1C(=O)O[C@H](c3ccccc3)[C@H](c3ccccc3)N1[C@@H]2c1ccc(OCCO)cc1`, the composite z-score in assay [1] is 1.14; in assay [3], 0.805; in assay [4] it was 0.903; in assay [5], -0.392; in [6] it was -0.0685; in assay [7], -0.0011. Also, the composite z-score in assay [8] was -0.136; in assay [9] it was 0.695; in assay [10], 0.152. In addition, the z-score in assay [2] is -1.22.
